The values below come from the supplement of paper PMC6555819.

Holding throughout (assay): PBM binding z-score (relative to random genomic background probes); higher = stronger binding; sequences stand for … in GC…GCGATTGACAGCGTAGAATGAAGG
Assay [1] deals with FXR:RXRa (NR concentration 270 nM, RXRa partner concentration 90 nM). The gist of the method:
(§1)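 Binding buffer was PBS pH 7.4 with 2% milk, 0.02% Triton X-100, 1 mM DTT, 0.2 mg/mL BSA and 0.4 mg/ml salmon testes DNA. In it, ligand-free nuclear receptor dimers were incubated 1 h on custom Agilent 4×180K protein-binding microarrays carrying double-stranded probes. Antibodies against each partner (one per run) detected binding, and z-scores were calculated against random background probes after regression normalization of scanned fluorescence.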

For assay [2], the system named is LXRa:RXRa (NR concentration 270 nM, RXRa partner concentration 90 nM). The gist of the method: as §1
Assay [3] deals with LXRa homodimer (NR concentration 270 nM). The gist of the method: as §1
In assay [4] the test system is LXRb:RXRa (NR concentration 270 nM, RXRa partner concentration 90 nM). The gist of the method:
as §1

The test system of assay [5] is LXRb homodimer (NR concentration 270 nM). The gist of the method:
as §1

Assay [6] has as its system PPARa:RXRa (NR concentration 270 nM, RXRa partner concentration 90 nM). The gist of the method:
as §1

In assay [7] the test system is PPARg:RXRa (NR concentration 180 nM, RXRa partner concentration 90 nM). The gist of the method:
as §1

Assay [8] has as its system PPARg:RXRa 270nM:90nM, anti-RXR (NR concentration 270 nM, RXRa partner concentration 90 nM). The gist of the method:
as §1

The test system of assay [9] is PPARg:RXRa 30nM:10nM, anti-RXR (NR concentration 30 nM, RXRa partner concentration 10 nM). The gist of the method: as §1
Assay [10] concerns PPARg:RXRa 90nM:30nM, anti-RXR (NR concentration 90 nM, RXRa partner concentration 30 nM). In outline:
as §1

In assay [11] the test system is PPARg:RXRa DBDmut IVT, anti-RXR (DBD mutation: RXRa K156A/R161A, NR concentration 270 nM, RXRa partner concentration 90 nM). The gist of the method: as §1
For assay [12], the system named is PPARg:RXRa IVT, anti-PPARg (NR concentration 270 nM, RXRa partner concentration 90 nM). In outline: as §1
For assay [13], the system named is PPARg DBDmut:RXRa IVT, anti-PPARg (DBD mutation: PPARg1 K132A/R137A, NR concentration 270 nM, RXRa partner concentration 90 nM). The gist of the method:
as §1

The test system of assay [14] is PPARg DBDmut IVT, anti-PPARg (DBD mutation: PPARg1 K132A/R137A, NR concentration 270 nM). In outline:
as §1

Assay [15] relates to PPARg homodimer (NR concentration 180 nM). The gist of the method: as §1
Assay [16] relates to PXR:RXRa (NR concentration 270 nM, RXRa partner concentration 90 nM). In outline: as §1
The subject of assay [17] is PXR homodimer (NR concentration 270 nM). The gist of the method:
as §1

For assay [18], the system named is RARa:RXR (NR concentration 270 nM, RXRa partner concentration 90 nM). In outline: as §1
For assay [19], the system named is RARa homodimer (NR concentration 270 nM). In outline:
as §1

The subject of assay [20] is RARb:RXRa (NR concentration 270 nM, RXRa partner concentration 90 nM). In outline: as §1

As for ATATGTAGGTTAAGGGTCATTCATGTTGGTTCGC, the PBM binding z-score was 5.05 in assay [1]; 4.86 in assay [2]; 3.12 in [3]; 4.48 in assay [4]; 1.33 in assay [5]; 6.66 in assay [6]. The PBM binding z-score in assay [7] stood at 11.6; in assay [8], 9.59; in [9], 9.79; in [10], 10.5; in assay [11], 7.75; in assay [12], 8.04. Also, the PBM binding z-score in assay [13] was 2.47; in assay [14], 1.44; in assay [15] it was 3.15; in assay [16], 4.77; in assay [17] it was 1.38; in assay [18], 5.63. Moreover, the PBM binding z-score in assay [19] amounted to 2.15; in assay [20], 3.6.

In the case of AGAATGAGGGTATTAAGATCAGGGAATTGCGGTC, the PBM binding z-score was 0.048 in [1]; 0.136 in assay [2]; -0.107 in assay [3]; -0.105 in [4]; 0.211 in [5]; 0.659 in [6]. Also, the PBM binding z-score in assay [7] was determined as 0.403; in assay [8], 0.28; in assay [9], 0.322; in assay [10] it was 0.102; in assay [11], 1.71; in assay [12], 0.923. Moreover, the PBM binding z-score is 0.443 in [13]; 0.824 in assay [14]; 0.506 in assay [15]; 0.0196 in assay [16]; 0.451 in assay [17]; 0.253 in assay [18]. Moreover, the PBM binding z-score in assay [19] came to 0.44; in assay [20], 0.4.

In the case of AATACAGGGTCACTAGGCCAGAGCAGGTACGAAT, the PBM binding z-score in assay [1] stood at 5.98; in assay [2], 5.08; in [3], 0.784; in assay [4] it was 3.77; in assay [5], 0.86; in assay [6], 5.66. In addition, the PBM binding z-score amounted to 7.53 in assay [7]; 6.45 in assay [8]; 3.36 in [9]; 5.53 in assay [10]; 4.31 in [11]; 5.63 in assay [12]. Further, the PBM binding z-score in [13] was 2.36; in [14] it was 1.22; in [15], 2.4; in assay [16], 3.16; in assay [17] it was -0.000752; in assay [18], 4.15. The PBM binding z-score in assay [19] came to 0.899; in assay [20], 4.16.

With ACTAGTTGGTCAGCTGAGTTCACACACAATTCGG, the PBM binding z-score in assay [1] was 1.06; in assay [2] it was 1.59; in [3], 1.72; in assay [4], 1.59; in [5], 0.275; in assay [6], 1.65. The PBM binding z-score amounted to 0.747 in assay [7]; 0.792 in assay [8]; 0.098 in [9]; 0.251 in assay [10]; 1.2 in assay [11]; 1.32 in assay [12]. In addition, the PBM binding z-score came out at 0.662 in [13]; 0.707 in assay [14]; 0.775 in [15]; 5.66 in assay [16]; 6.87 in [17]; 2.32 in assay [18]. Further, the values for the PBM binding z-score in assay [19] and in [20] were 0.2 and 2, respectively.

CCTTCTGGGCCAAAGGTCATTGATTCCAATGCTC: the PBM binding z-score in [1] was 4.88; in assay [2], 5.18; in assay [3] it was 4.15; in [4], 5; in assay [5], 1.15; in assay [6], 6.61. Moreover, the PBM binding z-score in assay [7] worked out at 11.3; in [8], 10.2; in assay [9], 10.6; in [10], 11.4; in assay [11], 5.17; in [12], 6.5. The PBM binding z-score in assay [13] turned out to be 0.508; in assay [14] it was 0.533; in [15], 2.95; in assay [16], 5.52; in [17] it was 1.51; in assay [18] it was 6.29. The results for the PBM binding z-score in assay [19] and in assay [20] were 0.576 and 4.44, respectively.

Regarding CCAGACAGGTGAAAGGTTACTCAGTCTGGTACGC, the PBM binding z-score is 2.37 in assay [1]; 2.59 in [2]; 0.167 in assay [3]; 2.26 in assay [4]; -0.0595 in assay [5]; 4.67 in [6]. In addition, the PBM binding z-score amounted to 7.6 in assay [7]; 7.17 in assay [8]; 5.84 in assay [9]; 7.77 in assay [10]; 1.76 in assay [11]; 3.47 in assay [12]. In addition, the PBM binding z-score was -0.162 in assay [13]; 0.368 in [14]; 1.65 in assay [15]; 2.74 in assay [16]; 0.256 in assay [17]; 4.24 in assay [18]. In addition, the PBM binding z-score in assay [19] worked out at 0.58; in assay [20], 2.22.

For GCTGCTTGGTCAACTGATGGTCAGCTAAAGCTCG, the PBM binding z-score in [1] is -0.663; in assay [2], -0.552; in assay [3], -0.675; in assay [4] it was -0.752; in [5], -0.593; in assay [6], -0.414. For the same sequence, the PBM binding z-score in assay [7] is -0.68; in [8] it was -0.367; in assay [9] it was -1.15; in [10] it was -0.725; in [11], 0.408; in assay [12] it was 0.0173. Also, the PBM binding z-score was -0.74 in assay [13]; -1.06 in assay [14]; -0.674 in assay [15]; -0.491 in assay [16]; -0.859 in [17]; -0.138 in [18]. Further, the PBM binding z-score in assay [19] was -0.784; in [20] it was 1.24.
